dFosB act-1: mouse delta FosB homodimer activation | P13346 | purified delta FosB, TAMRA-CDK5 oligo fluorescence polarization; percent of positive-control signal above neutral wells | activation, % at 25 µM | 0.99% of 340,000 active | AID 493131;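 active means mean activation above about 17%, with every replicate also reaching it, limit read from the data, passing the limit was not always enough; inconclusive means only one of the two conditions met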
Target sequence (P13346 whole entry, looked up): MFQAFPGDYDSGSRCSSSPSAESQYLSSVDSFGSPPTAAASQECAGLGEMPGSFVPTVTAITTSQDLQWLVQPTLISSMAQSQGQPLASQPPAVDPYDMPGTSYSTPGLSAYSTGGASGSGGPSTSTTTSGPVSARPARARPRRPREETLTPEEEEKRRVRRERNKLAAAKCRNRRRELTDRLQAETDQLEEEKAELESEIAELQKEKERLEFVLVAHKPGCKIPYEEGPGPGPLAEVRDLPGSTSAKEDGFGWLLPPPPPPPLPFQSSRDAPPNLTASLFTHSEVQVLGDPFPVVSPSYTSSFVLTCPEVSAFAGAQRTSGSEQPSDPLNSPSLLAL
Bfl-1 A1 inh: inhibitors of the anti-apoptotic protein A1, read as caspase activation | MEF A1-2A-BIM cells, Caspase-Glo 3/7 luminescence, 3 h; percent of clofoctol response, vehicle zero | 0.066% of 330,000 active | AID 2462 | caspase activation, % (no concentration beside the values);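 active means over half of replicate activation scores above 10%, or exactly half above 10 with the replicate mean above 10; inconclusive means replicate mean below 10 yet half the replicates above 10; inactive means over half of replicates below 10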
Neddyl block: inhibitors of human cullin neddylation; P61081+Q13564; TR-FRET cullin neddylation, biochemical; inhibition, % at 25 µM; 0.58% of 360,000 active; in the data active means inhibition above about 36%
Vif inh: inhibitors of HIV Vif. HEK293T cells, Vif self-association by quenched fluorescence, imaging, 24 h. 0.35% of 340,000 active. inhibition, % at 7.49 µM; in the data active means inhibition above about 50%, passing the limit was not always enough; inconclusive means no clear call, values can overlap the other calls; inactive means below about 31%
INS-1E GSIS act: GLuc luminescence reporter in INS-1E cells, primary screen for activators of glucose-dependent secretion of insulin; INS-1E GLuc reporter insulin secretion, 2-3 h; AID 743287; activation, % at 16.6 µM; 0.61% of 370,000 active;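 active means lowest replicate activation of at least 40%, so every replicate reaches that level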;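 further: 0% = median of neutral control wells and 100% = median of IBMX positive control wells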
dFosB act-2: activators of mouse delta FosB homodimer DNA binding; shares compounds with dFosB act-1; purified delta FosB, TAMRA-CDK5 oligo fluorescence polarization; normalised: neutral wells 0, positive control 100; activation, % at 24.9 µM; 2,400 tested, under 10 active;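 active means highest replicate activation at or above 34% and every replicate reaching that threshold; inconclusive means meets only one of the two criteria; inactive means meets neither criterion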;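 further: higher polarization means more probe DNA bound by delta FosB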
* = called active by the depositor; ? = inconclusive; . = not tested or not shown. Compounds with a hit are over-represented: about 1.9% of the library has one in this group of screens.

SMILES	dFosB act-1	Bfl-1 A1 inh	Neddyl block	Vif inh	INS-1E GSIS act	dFosB act-2
O=C(CN1CCOCC1)N[C@@H]1CC[C@@H](CCNC(=O)Nc2cc(F)ccc2F)O[C@@H]1CO	.	.	.	.	-6.1	.
Cc1cccc(-c2nsc(SCC(=O)Nc3ccc4c(c3)OCO4)n2)c1	19.6*	-1.1	-3.1	-0.7	-19.9	-0.3
CCc1nn(CC(=O)NCCC2=CCCCC2)c(=O)c2cc3cc(F)ccc3n12	40.6*	-2.3	5.0	-0.5	-8.4	-5.7
COc1ccc2nc(C)cc(N/N=C/c3cccc(OC)c3O)c2c1	-118.6	0.2	-3.0	-8.1	13.5	.
Cc1[nH]c2ccc(C(=O)OC(C)C(=O)N(C)C3CCCCC3)cc2c1C (stereo not drawn)	-19.6	.	33.8	-6.4	-13.1	.
Cc1ccc2nc(NC(=O)CNS(=O)(=O)c3ccc(Br)s3)sc2c1	19.4*	1.6	1.1	-0.2	-6.5	-4.7
C[C@@H]1CCCCO[C@@H](CN(C)C(=O)c2ccncc2)[C@H](C)CN([C@@H](C)CO)C(=O)c2cc(N(C)C)ccc2O1	.	.	.	.	0.7	.
COC(=O)C1CCN(C(=O)COC(=O)c2oc3ccc(OC)cc3c2C)CC1	-13.4	0.6	66.2*	-5.7	-8.8	.
O=C(C1CCC1)N1CC2(C1)[C@H](c1ccccc1)[C@@H](CO)N2Cc1cncnc1	.	.	.	.	7.2	.
COc1ccc2c(C(=O)CN3CCN(c4ccccc4)CC3)c[nH]c2c1	2.7	-0.3	0.4	2.9	.	.
CO[C@@H]1CN(C)C(=O)c2ccc(NC(=O)C3CCC3)cc2OC[C@H](C)N(Cc2ccccn2)C[C@H]1C	.	.	.	.	-0.2	.
O=C(N/N=C/c1ccc([N+](=O)[O-])cc1)c1[nH]ncc1Br	1.8	0.9	-18.2	-2.0	6.2	.
C[C@H](CO)N1C[C@H](C)[C@@H](CN(C)CC2CCCCC2)Oc2ccc(NC(=O)Nc3ccc(C(F)(F)F)cc3)cc2C1=O	.	.	.	.	-18.8	.
CCOC(=O)c1cc(=O)c2c([N+](=O)[O-])ccc(OC)c2o1	-1.3	0.3	-26.6	1.1	0.9	.
CC1(C(=O)NCc2cccc3ccccc23)CCN1Cc1ccc2ccccc2c1 (stereo not drawn)	.	.	-3.0	.	-20.1	.
COc1cccc(C(=O)OCC(=O)NC23CC4CC(CC(C4)C2)C3)c1	-4.7	-0.1	7.3	25.6	.	.
Cc1c(Cl)cccc1NC(=O)CC1Sc2ccccc2NC1=O (stereo not drawn)	46.4*	1.3	-5.6	-10.8	-13.8	1.8
CN(C)CCN(C(=O)c1ccc(S(=O)(=O)N(C)c2ccccc2)cc1)c1nc2ccc(Cl)cc2s1	28.1*	0.3	0.9	9.0	.	0.9
CCOc1ccc(CNC(=O)Cn2nc(C)c3c(C)n(-c4ccc(C)cc4)nc3c2=O)cc1	59.0*	-0.2	-23.8	-2.1	16.7	5.7
COc1ccc(NC(=O)Cn2nnc(C(=O)NCc3ccc(C)cc3)c2N)cc1OC	7.1	0.7	8.3	-0.6	2.9	.
COC(=O)c1ccc(C(=O)Nc2ccc3nc(-c4cccnc4)[nH]c3c2)cc1	46.9*	-0.1	21.0	-2.0	16.2	-0.7
Cc1cc(C)c2nc(NCCCNC(=S)NCCCN(C)C)c(C#N)cc2c1	31.6*	1.4	.	9.3	5.9	?
CCOc1ccccc1C=NNC(=O)c1cccc2ccccc12	-1.6	.	0.8	1.8	15.2	.
C#CCOCCOCCOCCNc1nc(N2CCOCC2)nc(N2CCN(C(=O)[C@H](CCCN=C(N)N)n3cc(C(N)[C@@H](C)CC)nn3)CC2)n1 (stereo partly drawn)	-0.2	0.5	-3.4	-3.4	6.9	.
COc1ccc2sc(N(CCCN(C)C)C(=O)c3ccc(S(=O)(=O)N4CCc5ccccc5C4)cc3)nc2c1	32.6*	28.3*	15.5	-14.2	-7.9	0.7
SMILES	dFosB act-1	Bfl-1 A1 inh	Neddyl block	Vif inh	INS-1E GSIS act	dFosB act-2
Cc1ccc(CNC(=O)Cn2nnc(C(=O)Nc3cc(C)ccc3C)c2N)cc1	35.6*	-0.2	17.9	-2.5	18.5	0.5
O=C(Cc1ccccc1)Nc1ccc2oc(-c3cccnc3)nc2c1	22.1*	0.9	.	8.5	.	0.9
O=C(N/N=C/c1cccnc1)c1ccc(NC(=O)c2ccc(Cl)cc2)cc1	42.5*	0.1	9.2	-10.7	6.2	-10.2
CCCC(=O)Nc1ccc2c(c1)OC[C@@H](C)N(C(=O)c1ccccc1F)C[C@H](C)[C@@H](OC)CN(C)C2=O	.	.	.	.	2.9	.
C[C@H]1CN([C@@H](C)CO)S(=O)(=O)c2ccc(C#CC3(O)CCCC3)cc2O[C@@H]1CN(C)C(=O)Nc1ccccc1	.	.	.	.	-10.4	.
CCOc1ccc(S(=O)(=O)N(C)c2ccc(OCC(=O)N3c4ccc(C)cc4C4CN(C)CCC43)cc2)cc1 (stereo not drawn)	33.6*	0.2	-8.7	-3.0	-28.0	2.5
Cc1ccc(C2(C(F)(F)F)NC(=O)N3C(=C2C#N)Nc2ccccc23)cc1 (stereo not drawn)	22.8*	-0.6	0.7	2.6	.	6.2
CCOc1ccc(CC(=O)Nc2c(C(N)=O)oc3ccccc23)cc1OCC	-5.8	-0.4	-6.6	-12.8	.	.
CC(C)(C)C1CCc2c(sc(NC(=O)c3ccncc3)c2C(N)=O)C1 (stereo not drawn)	34.0*	0.0	29.6	-10.5	.	2.6
C[C@@H]1CN([C@H](C)CO)S(=O)(=O)c2ccc(Br)cc2O[C@H]1CN(C)S(=O)(=O)c1ccccc1	.	.	.	.	-16.4	.
CCC(=O)Nc1ccc2c(c1)OC[C@H](C)N(C(=O)CC1CC1)C[C@@H](C)[C@H](OC)CN(C)C2=O	.	.	.	.	-5.3	.
COC(=O)c1ccc(C(=O)Nc2ccc3c(c2)C(=O)NC3=O)cc1	85.8*	0.5	28.2	-1.6	-10.6	5.6
COc1ccccc1N1CCN(C2=Nc3cccc4cccc2c34)CC1	26.1*	0.0	-35.4	-19.2	-12.8	-0.2
CN1C(=O)c2cc(NC(=O)c3cccs3)ccc2OC[C@@H]2O[C@@H](CC(=O)NCC(F)(F)F)CC[C@@H]21	.	.	.	.	13.2	.
Cc1ccc2nc(NC(=O)CN(C)S(=O)(=O)c3cccc4nsnc34)sc2c1	20.6*	0.6	-9.5	16.0	.	1.7
CCOC(=O)Nc1ccc2c(COC(=O)CN(C)S(=O)(=O)c3ccc(C)cc3)cc(=O)oc2c1	36.0*	-0.8	0.2	-1.9	6.5	7.5
O=C1COc2ccc(C(=O)COC(=O)c3cc(S(=O)(=O)NCc4ccccc4)ccc3O)cc2N1	65.9*	0.4	5.1	-1.6	-2.7	-0.8
COc1ccc(NC(=O)c2ccccc2NC(=O)c2ccco2)c(OC)c1	2.0	0.6	-4.4	-7.3	.	.
O=C(CCNC(=O)c1ccccc1Cl)Nc1cc(C(F)(F)F)ccc1Cl	34.0*	-0.3	0.8	6.4	.	5.6
Cc1cccc(NC(=O)CSc2nc3ccccc3c3nc(CCc4c(C)n[nH]c4C)nn23)c1	44.1*	-0.8	-5.1	4.4	.	-9.1
